Assay results: PubChem BioAssay AID1159580 (chemical genetic matrix, 2015)
Where “and” joins values, the source holds several entries; their conditions need not be identical. Identical values can stand only once. The campaign covered roughly 5,500 compounds. About 2,000 (36%) were called active. About 18% were inconclusive and are not listed. Some of the results follow. A number with no mark means an inactive call. No stated cut-off is given here; in the data, active means normalized growth mostly below about 0.91 (no sharp cut-off); inconclusive means no clear call, values can overlap the other calls; inactive means mostly above about 0.92.

Assay: chemical genetic growth profiling, strain panel (AID 1159580);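 further: tested at 20 µM; growth read once vehicle control cultures reached saturation at 30 °C; 1 = growth at the plate median or of vehicle wells; lower values mean less growth of the strain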
Settings: S. cerevisiae deletion strains, growth OD

For `O=C1C=C2C(=CCOC2O)O1` (stereo unspecified), the normalized growth (locus YAL013W, strain DEP1, hits give low values) was 0.922, the normalized growth (locus YAL021C, strain ccr4, hits give low values) was 0.679 (active) and the normalized growth (locus YAL026C, strain drs2, hits give low values) was 0.644 (active). The normalized growth (locus YAL030W, strain snc1, hits give low values) was 0.781 (active), the normalized growth (locus YBL061C, strain skt5, hits give low values) was 0.796 (active) and the normalized growth (locus YBR009C, strain hhf1, hits give low values) was 0.71 (active). For the same compound, the normalized growth (locus YBR021W, strain FUR4, hits give low values) was 0.762 (active), the normalized growth (locus YBR023C, strain chs3, hits give low values) was 0.784 (active) and the normalized growth (locus YBR171W, strain sec66, hits give low values) was 0.672 (active). The normalized growth (locus YBR229C, strain ROT2, hits give low values) was 0.991, the normalized growth (locus YBR231C, strain swc5, hits give low values) was 0.73 (active) and the normalized growth (locus YBR279W, strain paf1, hits give low values) was 0.78 (active). For the same compound, the normalized growth (locus YCL011C, strain gbp2, hits give low values) was 0.759 (active), the normalized growth (locus YCL016C, strain dcc1, hits give low values) was 0.73 (active) and the normalized growth (locus YCL029C, strain bik1, hits give low values) was 0.913. For the same compound, the normalized growth (locus YCL069W, strain vba3, hits give low values) was 0.752 (active), the normalized growth (locus YCR088W, strain abp1, hits give low values) was 0.792 (active) and the normalized growth (locus YDL005C, strain med2, hits give low values) was 0.881 (active). For the same compound, the normalized growth (locus YDL035C, strain GPR1, hits give low values) was 0.776 (active), the normalized growth (locus YDL040C, strain nat1, hits give low values) was 0.887 (active) and the normalized growth (locus YDL074C, strain BRE1, hits give low values) was 0.678 (active). The normalized growth (locus YDL101C, strain DUN1, hits give low values) was 0.851 (active), the normalized growth (locus YDL134C, strain PPH21, hits give low values) was 0.9 and the normalized growth (locus YDL185W, strain tfp1, hits give low values) was 0.789 (active). For the same compound, the normalized growth (locus YDL192W, strain arf1, hits give low values) was 0.789 (active), the normalized growth (locus YDR001C, strain nth1, hits give low values) was 0.846 (active) and the normalized growth (locus YDR069C, strain doa4, hits give low values) was 0.652 (active). The normalized growth (locus YDR101C, strain arx1, hits give low values) was 0.8 (active), the normalized growth (locus YDR137W, strain rgp1, hits give low values) was 0.335 (active) and the normalized growth (locus YDR150W, strain NUM1, hits give low values) was 0.831 (active). For the same compound, the normalized growth (locus YDR159W, strain sac3, hits give low values) was 0.847 (active), the normalized growth (locus YDR162C, strain NBP2, hits give low values) was 0.258 (active) and the normalized growth (locus YDR195W, strain ref2) was 0.927. For the same compound, the normalized growth (locus YDR297W, strain sur2, hits give low values) was 0.797 (active), the normalized growth (locus YDR318W, strain mcm21, hits give low values) was 0.793 (active) and the normalized growth (locus YDR334W, strain swr1, hits give low values) was 0.845 (active). For the same compound, the normalized growth (locus YDR335W, strain msn5, hits give low values) was 0.698 (active), the normalized growth (locus YDR388W, hits give low values) was 0.864 (active) and the normalized growth (locus YDR392W, strain spt3, hits give low values) was 0.555 (active). The normalized growth (locus YDR502C, strain sam2, hits give low values) was 0.763 (active), the normalized growth (locus YEL003W, strain gim4, hits give low values) was 0.659 (active) and the normalized growth (locus YEL037C, strain rad23, hits give low values) was 0.82 (active). For the same compound, the normalized growth (locus YEL061C, strain CIN8 (second series), hits give low values) was 0.759 (active), the normalized growth (locus YEL061C, strain CIN8, hits give low values) was 0.848 (active) and the normalized growth (locus YER015W, strain faa2, hits give low values) was 0.635 (active). For the same compound, the normalized growth (locus YER016W, strain bim1, hits give low values) was 0.833 (active), the normalized growth (locus YER110C, hits give low values) was 0.597 (active) and the normalized growth (locus YER111C, strain swi4, hits give low values) was 0.938. The normalized growth (locus YER155C, strain BEM2 (second series), hits give low values) was 0.303 (active), the normalized growth (locus YER155C, strain BEM2, hits give low values) was 0.962 and the normalized growth (locus YER167W, strain BCK2, hits give low values) was 0.795 (active). For the same compound, the normalized growth (locus YFR010W, strain ubp6, hits give low values) was 0.613 (active), the normalized growth (locus YGL078C, strain dbp3, hits give low values) was 0.869 (active) and the normalized growth (locus YGL086W, strain mad1, hits give low values) was 0.806 (active). For the same compound, the normalized growth (locus YGL167C, strain pmr1, hits give low values) was 0.846 (active), the normalized growth (locus YGL173C, strain kem1, hits give low values) was 0.707 (active) and the normalized growth (locus YGL227W, strain vid30, hits give low values) was 0.843 (active). For the same compound, the normalized growth (locus YGL240W, strain doc1, hits give low values) was 0.487 (active), the normalized growth (locus YGL248W, strain PDE1, hits give low values) was 0.883 (active) and the normalized growth (locus YGL253W, strain hxk2, hits give low values) was 0.657 (active). For the same compound, the normalized growth (locus YGR078C, strain PAC10, hits give low values) was 0.702 (active), the normalized growth (locus YGR135W, strain pre9, hits give low values) was 0.784 (active) and the normalized growth (locus YGR229C, strain SMI1, hits give low values) was 0.366 (active). For the same compound, the normalized growth (locus YGR252W, strain gcn5, hits give low values) was 0.462 (active), the normalized growth (locus YHR013C, strain ard1, hits give low values) was 0.589 (active) and the normalized growth (locus YHR027C, strain rpn1, hits give low values) was 0.71 (active). The normalized growth (locus YHR030C, strain SLT2, hits give low values) was 0.9 (active) and 0.845 (active), the normalized growth (locus YHR079C, strain IRE1 (second series), hits give low values) was 0.858 (active) and the normalized growth (locus YHR079C, strain IRE1, hits give low values) was 0.84 (active). For the same compound, the normalized growth (locus YHR094C, strain hxt1, hits give low values) was 0.948, the normalized growth (locus YHR129C, strain ARP1, hits give low values) was 0.855 (active) and the normalized growth (locus YHR142W, strain chs7, hits give low values) was 0.684 (active). The normalized growth (locus YHR200W, strain rpn10, hits give low values) was 0.91 (active), the normalized growth (locus YIL066C, strain RNR3, hits give low values) was 0.776 (active) and the normalized growth (locus YIL073C, strain SPO22, hits give low values) was 0.5 (active). The normalized growth (locus YIL125W, strain kgd1, hits give low values) was 0.886 (active), the normalized growth (locus YIR030C, strain dcg1, hits give low values) was 0.911 (active) and the normalized growth (locus YJL092W, strain hpr5, hits give low values) was 0.744 (active). For the same compound, the normalized growth (locus YJL095W, strain BCK1 (second series), hits give low values) was 0.833 (active), the normalized growth (locus YJL095W, strain BCK1, hits give low values) was 0.795 (active) and 0.859 (active) and the normalized growth (locus YJL115W, strain asf1, hits give low values) was 0.961. The normalized growth (locus YJL129C, strain trk1, hits give low values) was 0.769 (active), the normalized growth (locus YJL134W, strain LCB3, hits give low values) was 0.961 and the normalized growth (locus YJL154C, strain vps35, hits give low values) was 0.859 (active). The normalized growth (locus YJL164C, strain tpk1, hits give low values) was 0.757 (active), the normalized growth (locus YJL166W, strain qcr8, hits give low values) was 0.667 (active) and the normalized growth (locus YJL168C, strain set2, hits give low values) was 0.939. The normalized growth (locus YJL187C, strain SWE1 (second series), hits give low values) was 0.829 (active), the normalized growth (locus YJR043C, strain POL32, hits give low values) was 0.882 and the normalized growth (locus YJR066W, strain TOR1, hits give low values) was 0.831. The normalized growth (locus YJR075W, strain HOC1, hits give low values) was 0.805 (active).
